Source: PubChem
Sampled rows, rich in hits. Any-hit rate of the full collection: about 3.7%.
PfHsp90 yeast 2: reduces growth (ATP signal) of yeast expressing P. falciparum Hsp90; S. cerevisiae expressing PfHsp90, BacTiter-Glo ATP, 48 h; yeast lacking PDR1 and PDR3 efflux regulators; inhibition, % at 9.4 µM; 310,000 compounds, 0.32% hits;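 active = every replicate shows inhibition above about 80%, whatever the replicate mean, limit read from the data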;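 also: 0% = DMSO neutral controls and 100% = 20 µM radicicol positive controls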
tim10-1 inh: growth inhibitors of tim10-1 mutant yeast; AID 463190; inhibition, % at 20 µM; S. cerevisiae tim10-1 ts strain growth, BacTiter-Glo, 24 h; 330,000 compounds, 2.2% hits;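 active = inhibition of at least 40%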;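 also: mutant grown at 25 °C; 0% = DMSO wells with yeast and 100% = wells holding no yeast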
NLRP3 yeast inh: blocks the NALP3 inflammasome reconstituted in yeast. Yeast reconstituted NLRP3/ASC/caspase-1, beta-gal luminescence, 24 h. inhibition, % at 10 µM. 330,000 compounds, 0.39% hits;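 active = inhibition of 50% or more; inactive = inhibition below 50%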;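 also: plate controls were induced DMSO wells for no effect and uninduced yeast grown without galactose for full effect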
TIM10 inh: inhibits growth of TIM10 yeast strain; S. cerevisiae TIM10 strain growth, BacTiter-Glo luminescence, 24 h; inhibition, % at 10 µM; 330,000 compounds, 1.4% hits; AID 463195;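 active = inhibition of 40% or more at the single tested concentration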;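 also: wild-type TIM10 isogenic control strain grown at permissive 25 °C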
tim23-1 inh: growth inhibitors of tim23-1 mutant yeast. S. cerevisiae tim23-1 growth, BacTiter-Glo luminescence, 24 h. inhibition, % at 20 µM. 330,000 compounds, 1.3% hits. AID 463212;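 active = growth inhibition of the mutant yeast at or above 50%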;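 also: temperature-sensitive mutant grown at 25 °C; plate controls were DMSO-treated mutant yeast for no effect and medium wells lacking yeast for full effect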
tim10-1 confirm: confirmation of tim10-1 mutant yeast growth inhibitors; shares compounds with tim10-1 inh; S. cerevisiae tim10-1 ts strain growth, BacTiter-Glo, 24 h; inhibition, % at 20 µM; 7,400 compounds, 56% hits; AID 463213;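 active = inhibition of yeast growth at or above a set limit in either of two repeat tests at 20 µM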;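 also: tim10-1 mutant grown at permissive 25 °C to find synthetic lethal compounds; 0% = DMSO yeast wells and 100% = medium wells without yeast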
TIM10 conf: TIM10 yeast growth inhibition, confirmed; inhibition, % at 10 µM; 4,600 compounds, 63% hits; S. cerevisiae tim10 strain growth, BacTiter-Glo luminescence, 24 h; shares compounds with TIM10 inh;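 active = inhibition of yeast growth at or above a set limit in either of two replicates at 10 µM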;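 also: this counterscreen used the strain with wild-type TIM10; 0% = yeast with DMSO and 100% = medium wells lacking yeast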
tim23-1 conf: tim23-1 yeast growth inhibition, confirmed; shares compounds with tim23-1 inh; S. cerevisiae tim23-1 growth, BacTiter-Glo luminescence, 24 h; inhibition, % at 20 µM; 4,400 compounds, 83% hits;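 active = inhibition above about 39% in either of two replicate wells at 20 µM, limit read from the data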;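 also: temperature-sensitive tim23-1 mutant grown at 25 °C; 0% = DMSO wells with yeast and 100% = medium wells without yeast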
* marks the source's active call; other numbers are inactive results; / = no result given.

SMILES	PfHsp90 yeast 2	tim10-1 inh	NLRP3 yeast inh	TIM10 inh	tim23-1 inh	tim10-1 confirm	tim23-1 conf	others
COc1ccc(N2CCCC2)c(NC(=O)c2ccc([N+](=O)[O-])o2)c1	-7.0	62.1*	11.3	70.6*	68.3*	51.5*	42.6*	TIM10 conf=79.7*
CCCOC(=O)c1ccc(NC(=O)c2ccoc2C)cc1	21.8	-0.5	27.0	-2.1	10.4	/	/
O=C(Nc1cccc2ccccc12)c1ccc([N+](=O)[O-])o1	-17.9	79.6*	12.6	68.3*	78.1*	75.4*	75.1*	TIM10 conf=73.7*
Nc1ncnc2c1C1(CCCCC1)Cc1ccccc1-2	0.0	42.1*	-6.8	28.7	50.0*	29.8	26.8
Cc1cccc(NC(=O)c2ccc([N+](=O)[O-])o2)c1C	-16.2	62.2*	25.9	55.7*	50.1*	60.8*	39.4*	TIM10 conf=41.7*
Cc1ccc(NC(=O)Cc2nc(COC(=O)Cc3cccc(C(F)(F)F)c3)cs2)cc1	-6.8	2.4	21.7	10.7	7.5	/	/
Cc1cc(C)c2nc(N3CCCN(C(=O)c4cnccn4)CC3)c(C#N)cc2c1	-59.9	20.0	-2.9	29.1	44.0	/	/
COc1ccc(NC(=O)CC2C(=O)N(c3cccc(C)c3)C(=O)N2C2CCCCC2)cc1 (centres undefined)	/	40.0	-14.3	11.5	23.0	23.3	/
COc1ccc(/C=C(/C(=O)c2ccc(Cl)cc2Cl)n2cncn2)cc1	7.4	63.5*	27.7	76.8*	75.5*	70.1*	49.0*	TIM10 conf=77.8*
Cc1ccc(N=Cc2c(C)[nH]n(-c3nc4ccccc4[nH]3)c2=O)cc1	91.2*	62.4*	-3.4	43.8*	65.3*	59.5*	67.7*	TIM10 conf=-11.4
O=C1c2ccccc2C(=O)c2c(O)c(O)cc(O)c21	-4.0	46.7*	45.3	38.0	76.6*	28.8	70.5*
Cc1nn2c(-c3ccc(F)cc3)ccnc2c1Br	4.7	9.0	10.9	9.5	21.3	/	/
CCN1C(=O)/C(=C\c2ccc3c(c2)OCO3)C(C(=O)OC)=C1C	/	46.5*	26.9	56.3*	50.0	45.2*	61.7*	TIM10 conf=42.9*
N=c1c(S(=O)(=O)c2ccc(Br)cc2)cc2c(=O)n3ccccc3nc2n1C1CCCCC1	2.2	35.6	10.8	22.8	16.7	/	/
CCN1CCN(C(=O)/C(C#N)=C/c2ccc(OC(F)F)cc2)CC1	3.6	8.7	10.2	1.3	-11.6	/	/
COc1ccccc1N1CCN(Cc2cc(Br)c(O)c3ncccc23)CC1	-69.7	53.6*	-12.5	-8.7	67.5*	19.2	57.4*
CCN1C(=O)CC(N2CCC(Nc3ccc(F)cc3)CC2)C1=O (centres undefined)	13.6	5.7	13.6	0.3	-5.3	/	/
O=C(Nc1cc(C(F)(F)F)ccc1-n1cncn1)c1ccc([N+](=O)[O-])o1	-35.8	73.2*	13.2	47.3*	53.9*	64.5*	-15.6	TIM10 conf=57.4*
O=Cc1cc2ccccc2nc1SCCCF	-3.7	64.5*	13.5	78.3*	66.5*	69.1*	54.7*	TIM10 conf=72.5*
CC(/C=N/n1c(COc2ccccc2)n[nH]c1=S)=C\c1ccccc1	-53.5	43.3*	31.9	34.3	50.6*	29.7	50.0*
CC(=O)c1sc(-c2ccc(Cl)cc2)cc1N	-33.4	50.2*	-52.7	30.7	59.5*	9.2	44.8*
O=C(CSc1ccccc1)Nc1ccc2c(c1)OCCO2	-20.9	-9.9	14.4	-8.6	24.3	/	/
Cc1cc(-c2n[nH]c(=S)n2/N=C/C(Cl)=C/c2ccccc2)n[nH]1	6.4	50.6*	31.5	54.5*	54.1*	46.6*	47.7*	TIM10 conf=-8.1
CCOC(=O)c1c(-c2ccccc2)oc2ccc(OCC(O)CN(C)C)cc12 (centres undefined)	25.6	28.7	8.2	27.0	23.1	/	/
O=C(NCC1CCN(Cc2ccccc2F)CC1)Nc1cccc(Br)c1	20.1	22.5	1.0	4.1	-5.7	/	/
SMILES	PfHsp90 yeast 2	tim10-1 inh	NLRP3 yeast inh	TIM10 inh	tim23-1 inh	tim10-1 confirm	tim23-1 conf	others
O=C(c1ccc(S(=O)(=O)NCc2ccco2)cc1)N1CCN(Cc2ccc3c(c2)OCO3)CC1	21.9	19.5	-1.6	-26.5	2.5	/	/
CCNC(=S)N/N=C/c1cccc(/C=N/NC(=S)NCC)c1	-16.9	-18.1	11.5	-1.6	-7.7	/	/
O=c1n(Cc2ccc(Cl)cc2)c2sc3c(c2c2ncnn12)CCCC3	-26.8	43.6*	10.0	-1.9	68.3*	27.0	58.2*
CC(=O)NC1Sc2ccccc2N=C1c1ccccc1 (centres undefined)	-25.6	42.8*	-23.0	42.0*	73.1*	53.6*	79.0*	TIM10 conf=56.5*
O=C(CC1C(=O)N(c2ccccc2)C(=S)N1c1ccccc1)c1ccccc1 (centres undefined)	5.1	46.9*	-0.7	49.1*	52.2*	41.6*	52.5*	TIM10 conf=40.4*
COc1ccc(-[n+]2c(C)cc(/C=C3\Sc4ccccc4N3C)cc2C)cc1	-28.2	76.7*	12.4	66.2*	81.5*	76.2*	83.5*	TIM10 conf=67.4*
CCOC(=O)n1c(=O)n(Cc2ccc(Cl)cc2Cl)c2ccccc21	/	29.9	10.2	14.4	45.4	/	/
CN1CCN(S(=O)(=O)c2ccc(SCCOc3ccccc3)nc2)CC1	/	47.5*	15.4	49.4*	56.8*	51.8*	46.2*	TIM10 conf=48.6*
C/C(=N\NC(=S)Nc1cc(S(=O)(=O)N2CCOCC2)ccc1Cl)c1ccc(N2CCOCC2)cc1	7.6	8.5	22.6	22.6	2.5	/	/
CC(=O)OCCCN1c2ccccc2Nc2nnc(-c3ccccc3)cc21	-9.1	46.8*	23.2	51.5*	50.8*	31.9*	48.8*	TIM10 conf=30.0*
Cc1ccc(C)c(N2CCN(C(=O)c3ccc4nsnc4c3)CC2)c1	-11.3	56.6*	-32.6	28.2	61.0*	25.9	47.2*
CC(C)(C)c1cc(C(=O)CCN2CCOCC2)cc(C(C)(C)C)c1O	-9.3	77.5*	21.3	76.3*	73.7*	76.1*	56.5*	TIM10 conf=79.8*
COC(C/C=C\[C@@H](O)[C@@H](C)OCc1ccccc1)OC	/	-1.6	12.5	-4.3	18.7	/	/
CNC(=S)N1CCN=C1Nc1nc(C)cc(C)n1	-31.2	-5.6	5.8	10.1	-2.0	/	/
Cc1ccc(NC(=O)c2cc(-c3ccccc3)nn2-c2ccccc2)c(Br)c1	-10.5	31.6	9.7	33.1	11.3	/	/
Cc1cccc(NC(=O)N2CCCc3ccccc32)c1C	-9.3	9.8	22.7	5.4	13.6	/	/
O=c1cc(C(Cl)(Cl)Cl)oc2c1ccc1ccccc12	58.1	44.1*	21.6	29.8	51.7*	25.2	49.3*
COc1ccccc1N1CCN(C(=O)C2CC2)CC1	/	-12.1	11.2	-13.1	26.2	/	/
CC1=NN(c2ccccc2)C(=O)/C1=C\c1ccc(Br)s1	20.2	42.0*	6.3	39.0	56.7*	39.2*	66.7*
